# Calls of active or inactive are those of the source.
# Legend:
# [1] = E. coli DRC41 culture turbidity changes, primary screen, E. coli filamentation inducer project, strain DRC41, OD650, 48 h (AID 1152);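 note: E. coli MC1000 strain DRC41 lacking acrAB efflux pump and sulA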; conditions: E. coli DRC41 (acrAB sulA), higher = more signal, called active from +8 up or from −8 down
# [2] = small-molecule binders of probe aLefty1, primary screen, biochemical, small-molecule microarray, 635/667 nm fluorescence (AID 1153); conditions: higher = more signal;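 note: score merges spot fluorescence with signal-to-noise ratio from the scanned slide images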
# [3] = PSAC antagonists in infected red cells, primary screen, cell-based, P. falciparum Indochina, OD700, 1 h (AID 1154); conditions: P. falciparum Indochina infected RBC osmotic lysis, higher = more signal, called active from +8 up or from −8 down
# [4] = PSAC antagonists in infected red cells, primary screen, cell-based, P. falciparum Indochina, OD700, 2 h (AID 1155);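 note: lysis reports solute entry through the parasite surface anion channel PSAC; channel blockers reduce lysis of infected cells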; conditions: P. falciparum Indochina infected erythrocytes, osmotic lysis OD700; higher = more signal, called active from +8 up or from −8 down
# [5] = osmotic lysis modulators in infected erythrocytes, primary screen, PSAC antagonist project, cell-based, P. falciparum Indochina, OD700, 3 h (AID 1156); conditions: higher = more signal, called active from +8 up or from −8 down
# [6] = PSAC antagonists in infected red cells, primary screen, cell-based, P. falciparum Indochina, OD700, 18 h (AID 1157); conditions: P. falciparum Indochina infected erythrocytes, osmotic lysis OD700, 18 h; higher = more signal, called active from +8 up or from −8 down
# [7] = modulators of S6 phosphorylation in cells, primary screen, cell-based, A549, cytoblot, luminescence, serum-stimulated (AID 1158); conditions: A549 phospho-S6 cytoblot, 5 h, higher = more signal;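 note: serum-stimulated A549 lung adenocarcinoma cells; signal is phosphorylated S6 detected by cytoblot immunostaining with HRP secondary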
# [8] = target: NADPH oxidase 2 (Homo sapiens) (UniProt P04839); experiment: NOX2-dependent H2O2 signal modulators, primary screen, NOX inhibitor project, cell-based, HEK293-NOX2, PMA-stimulated, Amplex Red fluorescence (AID 1159); conditions: 45 min, higher = more signal, called active from +8 up or from −8 down; note: test concentration not given here
# Chain of NADPH oxidase 2 (Homo sapiens) (P04839 whole entry, looked up): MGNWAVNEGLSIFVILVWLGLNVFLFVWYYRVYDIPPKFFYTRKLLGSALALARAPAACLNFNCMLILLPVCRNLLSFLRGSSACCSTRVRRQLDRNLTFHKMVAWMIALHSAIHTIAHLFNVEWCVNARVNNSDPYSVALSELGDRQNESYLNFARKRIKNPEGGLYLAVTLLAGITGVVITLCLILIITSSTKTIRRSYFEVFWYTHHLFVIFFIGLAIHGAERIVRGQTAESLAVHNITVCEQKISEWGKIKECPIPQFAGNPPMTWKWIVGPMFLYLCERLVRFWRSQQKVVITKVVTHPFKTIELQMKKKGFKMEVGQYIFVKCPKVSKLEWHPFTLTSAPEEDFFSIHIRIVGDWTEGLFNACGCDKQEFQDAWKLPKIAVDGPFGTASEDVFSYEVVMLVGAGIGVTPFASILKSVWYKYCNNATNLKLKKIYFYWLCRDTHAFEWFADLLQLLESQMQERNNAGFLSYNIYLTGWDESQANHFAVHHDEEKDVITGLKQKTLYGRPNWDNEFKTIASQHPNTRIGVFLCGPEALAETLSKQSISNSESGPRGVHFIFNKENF
# [9] = target: NADPH oxidase 4 (Homo sapiens) (UniProt Q9NPH5); experiment: NOX4-dependent H2O2 signal modulators, primary screen, NOX inhibitor project, cell-based, HEK293-NOX4, tetracycline-induced, Amplex Red fluorescence (AID 1160); conditions: 45 min, higher = more signal, called active from +8 up or from −8 down
# Chain of NADPH oxidase 4 (Homo sapiens) (Q9NPH5 whole entry, looked up): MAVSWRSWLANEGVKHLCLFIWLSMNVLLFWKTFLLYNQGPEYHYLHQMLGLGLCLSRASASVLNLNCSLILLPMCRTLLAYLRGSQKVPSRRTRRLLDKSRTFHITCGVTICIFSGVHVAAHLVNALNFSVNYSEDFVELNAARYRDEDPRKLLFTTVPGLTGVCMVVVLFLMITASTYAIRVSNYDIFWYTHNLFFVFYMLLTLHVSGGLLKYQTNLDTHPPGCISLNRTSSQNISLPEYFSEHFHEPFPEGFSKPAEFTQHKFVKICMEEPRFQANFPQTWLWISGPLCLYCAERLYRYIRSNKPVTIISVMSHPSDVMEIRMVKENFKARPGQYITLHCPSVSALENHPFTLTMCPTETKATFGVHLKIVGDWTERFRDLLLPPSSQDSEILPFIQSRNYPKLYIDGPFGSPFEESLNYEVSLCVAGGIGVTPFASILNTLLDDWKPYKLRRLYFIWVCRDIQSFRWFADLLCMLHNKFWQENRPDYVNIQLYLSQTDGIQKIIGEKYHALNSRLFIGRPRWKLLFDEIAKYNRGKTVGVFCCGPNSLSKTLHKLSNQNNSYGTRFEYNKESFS
# [10] = target: NADPH oxidase 5 (Homo sapiens) (UniProt Q96PH1); experiment: NOX5-dependent H2O2 signal modulators, primary screen, NOX inhibitor project, cell-based, HEK293-NOX5, Amplex Red fluorescence (AID 1161); conditions: HEK293-NOX5, ionomycin, 45 min, higher = more signal
# Chain of NADPH oxidase 5 (Homo sapiens) (Q96PH1 whole entry, looked up): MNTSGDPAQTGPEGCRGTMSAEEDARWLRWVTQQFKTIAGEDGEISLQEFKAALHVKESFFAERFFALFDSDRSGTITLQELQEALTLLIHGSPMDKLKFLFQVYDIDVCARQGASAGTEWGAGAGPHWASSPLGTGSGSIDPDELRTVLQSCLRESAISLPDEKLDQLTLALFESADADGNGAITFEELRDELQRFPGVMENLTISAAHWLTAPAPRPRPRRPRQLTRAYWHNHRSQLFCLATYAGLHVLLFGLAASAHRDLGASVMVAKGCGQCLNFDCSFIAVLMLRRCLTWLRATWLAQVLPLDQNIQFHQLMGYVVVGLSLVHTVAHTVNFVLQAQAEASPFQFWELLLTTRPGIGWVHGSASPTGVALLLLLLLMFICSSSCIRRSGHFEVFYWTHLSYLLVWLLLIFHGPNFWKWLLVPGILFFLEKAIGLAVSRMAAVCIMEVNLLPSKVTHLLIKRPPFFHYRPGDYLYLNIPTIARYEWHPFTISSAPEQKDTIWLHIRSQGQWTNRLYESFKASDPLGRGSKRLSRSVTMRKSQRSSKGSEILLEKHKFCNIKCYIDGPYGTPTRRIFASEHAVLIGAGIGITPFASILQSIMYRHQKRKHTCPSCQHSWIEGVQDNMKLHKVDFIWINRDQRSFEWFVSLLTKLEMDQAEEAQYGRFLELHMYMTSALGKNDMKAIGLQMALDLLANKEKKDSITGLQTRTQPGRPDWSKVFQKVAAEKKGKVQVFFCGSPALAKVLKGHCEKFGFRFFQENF
SMILES,z-score [1],composite z-score [2],z-score [3],z-score [4],z-score [5],z-score [6],z-score [7],z-score [8],z-score [9],z-score [10]
COc1cc(CO)cc(I)c1O[C@H]1C=C(C(=O)NCCO)C[C@@H](NCCc2c[nH]c3ccccc23)[C@@H]1O,0.878 (inactive),0.335,11.3 (active),0.928 (inactive),1.22 (inactive),-0.869 (inactive),2.21,-0.912 (inactive),-1.4 (inactive),-0.447
COC(=O)c1c(CC[C@@H](CO)NC(=O)N[C@H](Cn2cc(-c3cncn3C)nn2)C(C)C)oc(C(C)=O)c1C(=O)OC,2.49 (inactive),-0.148,0.88 (inactive),-0.0063 (inactive),-0.181 (inactive),-0.519 (inactive),2.93,-1.33 (inactive),0.591 (inactive),-0.295
NC(=O)[C@H]1[C@@H]2C(=O)O[C@@H](c3ccccc3)[C@@H](c3ccccc3)N2[C@@H](c2ccc(O)cc2)[C@]12C(=O)Nc1ccc(C#CCCO)cc12,-0.331 (inactive),-0.0559,5.17 (inactive),0.92 (inactive),0.696 (inactive),0.442 (inactive),-0.289,0.482 (inactive),-0.661 (inactive),0.563
CCCC=C(CCC)[C@@H](NC(=O)c1ccc(C(F)(F)F)cc1)c1ccccc1,-1.25 (inactive),0.718,0.666 (inactive),-0.96 (inactive),0.394 (inactive),-1.05 (inactive),1.47,-3.96 (inactive),-3.71 (inactive),-3.65
C=C[C@H](OC)[C@@H](OC(=O)Nc1ccc(SC)cc1)c1ccc(OC)c(O)c1,2 (inactive),0.0004,18.9 (active),2.11 (inactive),-0.454 (inactive),-1.02 (inactive),0.738,-2.57 (inactive),-1.35 (inactive),-0.943
CO[C@@H]1COC(=O)CC=C[C@@H](C)[C@H](OC)COC(=O)CC=C[C@H]1C,0.356 (inactive),-0.257,-0.611 (inactive),-0.163 (inactive),-0.335 (inactive),-0.0143 (inactive),0.711,-0.49 (inactive),0.276 (inactive),0.586
COC(=O)C1=C(C)N(Cc2ccccc2)c2c(C(=O)OC)c(C(=O)OC)c(C(=O)OC)c(=O)n2[C@@H]1c1ccccc1,0.199 (inactive),-0.0186,0.294 (inactive),-1.61 (inactive),0.012 (inactive),-1.45 (inactive),0.715,1.74 (inactive),0.873 (inactive),-0.0758
C=CCNC(=O)[C@H]1[C@@H]2C(=O)O[C@@H](c3ccccc3)[C@@H](c3ccccc3)N2[C@@H](c2ccccc2OCCO)[C@]12C(=O)N(C(=O)OCCOC)c1ccc(C#CCNC(N)=O)cc12,1.8 (inactive),0.178,2.13 (inactive),-0.0443 (inactive),0.391 (inactive),-1.3 (inactive),1.78,1.76 (inactive),1.35 (inactive),-0.971
COCCOC(=O)N1C(=O)[C@@]2(c3cc(C#CCCO)ccc31)[C@H](C(=O)N1CCCCCCC1)[C@H]1C(=O)O[C@H](c3ccccc3)[C@H](c3ccccc3)N1[C@@H]2c1ccc(O)cc1,3.86 (inactive),1.6,1.06 (inactive),-0.755 (inactive),-0.0793 (inactive),-1.32 (inactive),5.3,1.7 (inactive),0.807 (inactive),1.67
O=C/C=C/c1ccc(/C=C/c2ccccc2)cc1,2.42 (inactive),0.25,3.87 (inactive),-0.941 (inactive),1.17 (inactive),-1.73 (inactive),0.972,0.825 (inactive),-1.69 (inactive),1.4
CCCNC(=O)[C@@H]1c2ccccc2C(=O)N(C2CCCCC2)[C@H]1c1ccc(CO)cc1,-0.401 (inactive),0.14,11 (active),0.867 (inactive),1.06 (inactive),0.72 (inactive),-0.326,0.747 (inactive),-0.201 (inactive),-1.24
C=C(CCCC)/C(=C/C[C@@H](OC(=O)c1ccncc1)c1cccc(OCCO)c1)c1cc(C(=O)OC)ccc1OC,1.37 (inactive),0.0371,21 (active),3.89 (inactive),2.48 (inactive),1.26 (inactive),-0.365,1.33 (inactive),1.62 (inactive),-0.975
CO[C@H]1COC(=O)[C@@H](Cc2ccccc2)NC(=O)[C@@H](C)COC(=O)CC=C[C@@H]1C,0.428 (inactive),-0.0573,-0.224 (inactive),-0.204 (inactive),-0.234 (inactive),-0.481 (inactive),-0.003,-0.246 (inactive),0.937 (inactive),0.264
CC(C)[Si](OCCCNS(=O)(=O)c1ccc(Br)cc1)(C(C)C)C(C)C,3.27 (inactive),-0.0236,0.869 (inactive),0.0808 (inactive),-3.37 (inactive),-0.442 (inactive),4.17,1.84 (inactive),-0.843 (inactive),-3.06
Cc1cc(C)c(C(O)C2C=CC3C(=O)N(C)C(=O)C3N2N2CCCCC2)c(C)c1 (stereo not given),-1.06 (inactive),0.554,-0.245 (inactive),0.827 (inactive),-0.285 (inactive),1.12 (inactive),-1.01,-0.669 (inactive),0.167 (inactive),-1.23
CN(C)C(=O)[C@@]1(Cc2ccccc2N=[N+]=[N-])N=C(c2ccc(OCCCO)cc2)O[C@H]1c1ccccc1CN=[N+]=[N-],1.04 (inactive),0.635,17.8 (active),2.5 (inactive),2.73 (inactive),-0.682 (inactive),1.01,-1.52 (inactive),1.06 (inactive),0.474
COc1cc2c(cc1OC)CN(C(=O)[C@H]1[C@@H]3C(=O)O[C@@H](c4ccccc4)[C@@H](c4ccccc4)N3[C@@H](c3ccccc3OCCO)[C@]13C(=O)Nc1ccc(C#CC4(O)CCCCCC4)cc13)CC2,2.29 (inactive),0.0686,3.02 (inactive),2.11 (inactive),3.25 (inactive),1.89 (inactive),0.389,1.07 (inactive),1.65 (inactive),1.43
COCC(=C=CC[C@H](O)c1ccc(OCCO)cc1)C[C@H](O)c1ccccn1,1.36 (inactive),-0.194,8.89 (active),0.989 (inactive),0.938 (inactive),0.48 (inactive),-0.324,2.36 (inactive),1.71 (inactive),1.32
C[C@@H]1CC[C@H]2C(=O)N3[C@@H](CC[C@@H](C)[C@@H]3c3cccc(N4CCOCC4)c3)C(=O)N2[C@H]1c1cccc(Br)c1,0.801 (inactive),-0.0061,8.99 (active),1.51 (inactive),0.826 (inactive),0.71 (inactive),-0.246,0.693 (inactive),0.815 (inactive),0.717
[N-]=[N+]=NCc1ccccc1C[C@]1(C(=O)N2CCCCC2)N=C(c2ccc(OCCCO)cc2)O[C@H]1c1ccccc1CN=[N+]=[N-],-0.481 (inactive),0.42,16.1 (active),3.02 (inactive),2.16 (inactive),1.16 (inactive),-0.574,0.545 (inactive),-0.692 (inactive),-0.824
CC(C)N1CC=CC23O[C@@H]4/C=C\CCCOC(=O)C4[C@H]2C(=O)N(CCCCCO)[C@@H]3C1=O (stereo not given in full),1.57 (inactive),-0.285,-0.455 (inactive),0.0907 (inactive),0.658 (inactive),-0.258 (inactive),0.946,0.845 (inactive),-0.00488 (inactive),1.7

# — PubChem BioAssay
